Experimental data from PubChem BioAssay (NCI).
About 83,000 compounds went through this panel and 20% of them were active in at least one assay; those are over-represented in the sample as a whole.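 Activity criterion: percent growth below 10, measured after cells in 96-well plates were exposed to a single compound concentration for 48 hours.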 A number with no mark means an inactive call. Active and inactive are the calls of the source.

What was measured:
Assay in all cases: NCI-60 one-dose screen, 48 h (100 = growth as untreated, 0 = no growth, -100 = all killed)
Conditions in all cases: 10 µM unless noted
T-47D breast = test system: T-47D breast
BT-549 breast = test system: BT-549 breast
MDA-MB-435 melanoma = test system: MDA-MB-435 melanoma
SW-620 colon = test system: SW-620 colon
MCF7 breast = test system: MCF7 breast
HCT-116 colon = test system: HCT-116 colon
HCC-2998 colon = test system: HCC-2998 colon
KM12 colon = test system: KM12 colon

## C=C[C@@H]1C[C@H](O)Cc2cc(F)ccc2N1
T-47D breast
  growth: 108%
BT-549 breast
  growth: 96.9%
MDA-MB-435 melanoma
  growth: 93.8%
SW-620 colon
  growth: 98.7%
MCF7 breast
  growth: 107%
HCT-116 colon
  growth: 103%
HCC-2998 colon
  growth: 96.2%
KM12 colon
  growth: 100%

## COc1cc2c(cc1OCCCCCn1c3ccccc3c3ccccc31)N=C[C@@H]1CCCN1C2=O
T-47D breast
  growth: -34.1% (active)
BT-549 breast
  growth: -61.6% (active)
MDA-MB-435 melanoma
  growth: -99.2% (active)
SW-620 colon
  growth: -79.1% (active)
MCF7 breast
  growth: -30.9% (active)
HCT-116 colon
  growth: -75.8% (active)
HCC-2998 colon
  growth: -94.8% (active)
KM12 colon
  growth: -11.4% (active)

## Cc1cc(N/N=C/c2nc(-c3ccc(Br)cc3)oc2C)c2cc(Br)ccc2n1
T-47D breast
  growth: 89.8%
BT-549 breast
  growth: 93.1%
MDA-MB-435 melanoma
  growth: -11.2% (active)
SW-620 colon
  growth: -46.5% (active)
MCF7 breast
  growth: -78.7% (active)
HCT-116 colon
  growth: 16.1%
HCC-2998 colon
  growth: 94.7%
KM12 colon
  growth: 60.2%

## CNC(=S)NNC(=O)C1CC1
T-47D breast
  growth: 104%
BT-549 breast
  growth: 92.1%
MDA-MB-435 melanoma
  growth: 114%
SW-620 colon
  growth: 112%
MCF7 breast
  growth: 96.9%
HCT-116 colon
  growth: 101%
HCC-2998 colon
  growth: 110%
KM12 colon
  growth: 109%

## Cc1nc2ncccc2nc1Nc1ccc(S(=O)(=O)Nc2ccccn2)cc1
T-47D breast
  growth: 91.2%
BT-549 breast
  growth: 83.3%
MDA-MB-435 melanoma
  growth: 109%
SW-620 colon
  growth: 102%
MCF7 breast
  growth: 92.7%
HCT-116 colon
  growth: 92%
HCC-2998 colon
  growth: 99.5%
KM12 colon
  growth: 97.8%

## CN(C[C@H]1Cc2c(cccc2N2CCN(c3ncccn3)CC2)CN1)[C@H]1CCCc2cccnc21
T-47D breast
  growth: 26.1%
BT-549 breast
  growth: 56.9%
MDA-MB-435 melanoma
  growth: 40.7%
SW-620 colon
  growth: 31.3%
MCF7 breast
  growth: 15.6%
HCT-116 colon
  growth: 19.6%
HCC-2998 colon
  growth: 53.9%
KM12 colon
  growth: 43.5%

## COc1ccc(-c2cnoc2-c2ccc(OC)cc2O)cc1
T-47D breast
  growth: 40.3%
BT-549 breast
  growth: 56.5%
MDA-MB-435 melanoma
  growth: -29.4% (active)
SW-620 colon
  growth: 11%
MCF7 breast
  growth: 19.6%
HCT-116 colon
  growth: 16.5%
HCC-2998 colon
  growth: 32%
KM12 colon
  growth: 19.2%

## O=C(c1c[nH]c(=O)c(-c2ccccc2)c1)c1ccccc1O
T-47D breast
  growth: 78.4%
BT-549 breast
  growth: 93.2%
MDA-MB-435 melanoma
  growth: 96.7%
SW-620 colon
  growth: 92.6%
MCF7 breast
  growth: 92.6%
HCT-116 colon
  growth: 90.5%
HCC-2998 colon
  growth: 94.2%
KM12 colon
  growth: 89.6%

## O=C1c2c(Cl)c(Cl)c(Cl)c(Cl)c2C(=O)C2(Cl)CC=CCC12Cl (stereo not drawn)
T-47D breast
  growth: -38.3% (active)
BT-549 breast
  growth: 43.6%
MDA-MB-435 melanoma
  growth: 21.5%
SW-620 colon
  growth: -68.7% (active)
MCF7 breast
  growth: -57.5% (active)
HCT-116 colon
  growth: -90.2% (active)
HCC-2998 colon
  growth: -43% (active)
KM12 colon
  growth: -6.67% (active)

## COc1cccc(/C=C2\Oc3cc(OCCCN4CCCC4)ccc3C2=O)c1OC
T-47D breast
  growth: 97.2%
BT-549 breast
  growth: 87.7%
MDA-MB-435 melanoma
  growth: 99%
SW-620 colon
  growth: 98.6%
MCF7 breast
  growth: 87%
HCT-116 colon
  growth: 83.7%
HCC-2998 colon
  growth: 113%
KM12 colon
  growth: 102%

## CC(=O)Oc1csc(N(C(C)=O)c2cc(C(=O)O)cc(C(=O)O)c2)n1
T-47D breast
  growth: 108%
BT-549 breast
  growth: 82.8%
MDA-MB-435 melanoma
  growth: 102%
SW-620 colon
  growth: 96.1%
MCF7 breast
  growth: 95%
HCT-116 colon
  growth: 91.3%
HCC-2998 colon
  growth: 98.6%
KM12 colon
  growth: 99.8%

## COc1ccc(C(=O)c2cc(OC)c(OC)c(OC)c2OC)cc1O
T-47D breast
  growth: 44.8%
BT-549 breast
  growth: 39.8%
MDA-MB-435 melanoma
  growth: -24% (active)
SW-620 colon
  growth: 20.5%
MCF7 breast
  growth: 17.5%
HCT-116 colon
  growth: 17.9%
HCC-2998 colon
  growth: 58.6%
KM12 colon
  growth: 20.8%

## Clc1cc(Cl)cc(-c2ccc(-c3ccc(/C=N/NC4=NCCN4)cc3)s2)c1
T-47D breast
  growth: 56.4%
BT-549 breast
  growth: 94.3%
MDA-MB-435 melanoma
  growth: 25.8%
SW-620 colon
  growth: -59.7% (active)
MCF7 breast
  growth: 16%
HCT-116 colon
  growth: -10.4% (active)
HCC-2998 colon
  growth: 19.3%
KM12 colon
  growth: -2.85% (active)

## COc1ccc(S(=O)(=O)NCCCNc2nccc(-c3c(-c4cccc([N+](=O)[O-])c4)nc4sccn34)n2)cc1
T-47D breast
  growth: 3.31% (active)
BT-549 breast
  growth: 36.5%
MDA-MB-435 melanoma
  growth: 42.1%
SW-620 colon
  growth: 91.4%
MCF7 breast
  growth: 34.5%
HCT-116 colon
  growth: 48.7%
HCC-2998 colon
  growth: 82.1%
KM12 colon
  growth: 28.9%

## O=C(Nc1cccc(-n2cc(-c3ccncc3)c(-c3ccc(Cl)c(O)c3)n2)c1)Nc1cccc(C(F)(F)F)c1
T-47D breast
  growth: 18.5%
BT-549 breast
  growth: 36%
MDA-MB-435 melanoma
  growth: 15.6%
SW-620 colon
  growth: 28.5%
MCF7 breast
  growth: 10.3%
HCT-116 colon
  growth: 9.75% (active)
HCC-2998 colon
  growth: 40.1%
KM12 colon
  growth: 2.46% (active)

## COc1ccc(/C=C2\N=C(c3ccccc3)N(C(=O)c3ccccc3O)NC2=O)cc1
T-47D breast
  growth: 96.6%
BT-549 breast
  growth: 92%
MDA-MB-435 melanoma
  growth: 95%
SW-620 colon
  growth: 100%
MCF7 breast
  growth: 92.8%
HCT-116 colon
  growth: 92%
HCC-2998 colon
  growth: 93.7%
KM12 colon
  growth: 92%
